In the library only some 3.6% were active in any assay of this set; here they are far more common.
Nrf2 inh: Nrf2 qHTS screen for inhibitors; A549 ARE-Fluc reporter, luciferase luminescence, 18-24 h; Potency, µM (top dose mostly 46 µM), usual class: inhibitors; 360,000 tested, 2.1% active; further: nearly all actives have a fitted effect of over 60% in size
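Reporter: ARE-Fluc in A549. Exposure: 18-24 h, 37 °C, 5% CO2, 5% FBS OPTI-MEM. Readouts: fluorescent cytotoxicity (CellTiter-Fluor), then luminescent Nrf2 signal after BugLite.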
A549 tox: Nrf2 qHTS screen for inhibitors: counterscreen for cytotoxicity; A549 ARE-Fluc cells, CellTiter-Fluor viability, 18-24 h; Potency, µM (top dose mostly 46 µM), usual class: inhibitors; 390,000 tested, 0.16% active
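Cytotoxicity counterscreen: CellTiter-Fluor fluorescence was measured in A549 ARE_Fluc cells after 18-24 h of compound exposure in a concentration series. The subsequent BugLite luminescent read reports ARE-luciferase activity.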
Nrf2 activator: qHTS of Nrf2 Activators; AREc32 ARE-luciferase reporter (MCF7-derived line), luminescence, 24 h; Potency, µM (doses to about 46.1 µM), actives largely listed as activators; 410,000 tested, 0.31% active; further: nearly all actives have a fitted effect of over 65% in size
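ARE activation measured as luciferase luminescence (Steady-Glo, 30 min RT) in AREc32_Fluc cells after 24 hr compound exposure at 37 deg C, 5% CO2; cells seeded overnight at 1000/well in OPTI-MEM, 5% FBS.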
TGFb SMAD3 inh: qHTS for Inhibitors of TGF-b | HepG2 CAGA-GFP TGF-b/SMAD3 reporter, GFP fluorescence, 18 h; TGF-beta stimulated, 500 pg/mL final | Potency, µM (doses to about 46.1 µM), actives largely listed as inhibitors | 410,000 tested, 1.2% active | AID 588855, 2011; further: nearly all actives have a fitted effect of over 65% in size
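TGF-beta reporter screen: HEPG2 CAGA-GFP, 1% FBS, 500 pg/mL TGF-beta final, 18 h; per-cell GFP summed per well; curves fitted and categorized by class.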
HepG2 tox: qHTS for Inhibitors of TGF-b: Cytotox Counterscreen; HepG2 CAGA-GFP viability, ATP luminescence, 18 h; Potency, µM (titrated, usually from 46.1 µM), usual class: cytotoxic; 410,000 tested, 0.76% active
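CellTiter-Glo luminescence gave cytotoxicity after 18 hours at 37 degrees C. The cells were HepG2 CAGA-GFP in 1% FBS DMEM, stimulated with 500 pg/mL TGF-beta after compound addition. %Activity was normalised to no-cell wells (complete cell-killing) and DMSO (no toxicity), and curves were fitted and classified.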
Numbers stand for hits; [ ] = another dose, or the depositor's remark. The call rests on the fitted dose curve; in most records, active means well fitted curve in the direction sought with a large enough effect; inconclusive means small, poorly fitted or top-dose-only effect, or another doubt; inactive means no such curve, though single readings can be large; an effect the other way counts as inactive or inconclusive.

How did CCC(=O)N1CCc2cc(Br)cc(S(=O)(=O)N3CCC(C(=O)Nc4cccc(C)c4)CC3)c21 do in these assays?
Nrf2 inh: 8.2µM; A549 tox: inactive; Nrf2 activator: inactive; TGFb SMAD3 inh: inactive; HepG2 tox: inactive

Results for COC(=O)c1ccc2nc(-c3cccc(Br)c3)c(CC3CCCCC3)n2c1 ?
Nrf2 activator: 8.9µM

How did Cc1c(NC(=O)c2ccc(S(=O)(=O)N3CC(C)OC(C)C3)cc2)c(=O)n(-c2ccccc2)n1C (centres undefined) do in these assays?
Nrf2 inh: inactive; A549 tox: inactive; Nrf2 activator: inactive; TGFb SMAD3 inh: inactive; HepG2 tox: inactive

How did C=C1C(=O)O[C@H]2C[C@H]1[C@@H](OC(C)=O)C/C(C)=C/CC/C(C)=C\CC[C@]2(C)O do in these assays?
Nrf2 inh: 15µM; A549 tox: inconclusive; Nrf2 activator: inactive; TGFb SMAD3 inh: 3.2µM; HepG2 tox: inactive

How did Cc1onc(-c2c(F)cccc2Cl)c1C(=O)c1ccccc1O do in these assays?
Nrf2 inh: inactive; A549 tox: inactive; Nrf2 activator: inactive; TGFb SMAD3 inh: inactive; HepG2 tox: 5.62µM

How did C(=C\c1nc(-c2ccccc2)no1)/c1ccccc1 do in these assays?
Nrf2 inh: inconclusive; A549 tox: inactive; Nrf2 activator: 14.1µM; TGFb SMAD3 inh: inactive; HepG2 tox: inactive

Results for CCOC(=O)c1cc(-c2ccc3c(c2)OCCO3)nc2c1c(C)nn2CCC#N ?
Nrf2 inh: 21µM; A549 tox: inactive; Nrf2 activator: inactive; TGFb SMAD3 inh: inactive; HepG2 tox: inactive

What do the screens show for `Cc1ccc([C@H]2C(C(=O)O)=CC[C@@H](c3cccs3)N2S(=O)(=O)c2ccc(C)cc2)cc1`?
Nrf2 inh: 26µM; A549 tox: inconclusive; Nrf2 activator: inactive; TGFb SMAD3 inh: inactive; HepG2 tox: inactive

Results for O=C(Nc1cccc(C(F)(F)F)c1)C1CCN(S(=O)(=O)c2cccc3nsnc23)CC1 ?
Nrf2 inh: 21µM; A549 tox: inactive; Nrf2 activator: inactive; TGFb SMAD3 inh: inconclusive; HepG2 tox: inactive

How did COC(=O)c1ccc(NC(=O)c2cn(-c3ccccc3)nc2-c2ccncc2)cc1 do in these assays?
Nrf2 inh: inactive; A549 tox: inactive; Nrf2 activator: inactive; TGFb SMAD3 inh: inactive; HepG2 tox: 7.08µM

What do the screens show for `NC(Cc1ccc(C(F)(F)F)cc1)c1csc(NC(=O)NCCc2ccccc2)n1` (centres undefined)?
Nrf2 activator: inactive[9.22 µM]; TGFb SMAD3 inh: 14.1µM; HepG2 tox: 11.2µM

How did Cc1cc(NC(=O)c2ccc(Cn3nc(C)c(Br)c3C)o2)no1 do in these assays?
Nrf2 inh: inactive; A549 tox: inactive; Nrf2 activator: inactive; TGFb SMAD3 inh: inactive; HepG2 tox: inactive

What do the screens show for `Cc1ccc(S(=O)(=O)N2CCN(c3ccc(C(F)(F)F)cc3[N+](=O)[O-])CC2)cc1`?
Nrf2 inh: 16.4µM; A549 tox: inactive; Nrf2 activator: inactive; TGFb SMAD3 inh: inconclusive; HepG2 tox: inactive

How did CCOC(=O)c1c(C)[nH]c(C)c1C(=O)CSc1nc2ccccc2c(=O)n1-c1ccc(F)cc1 do in these assays?
Nrf2 inh: 23µM; A549 tox: inconclusive; Nrf2 activator: inactive; TGFb SMAD3 inh: inconclusive; HepG2 tox: inactive

Results for CCN(CC)CCn1c(SCC(=O)NCc2ccccc2)nc2c(sc3ccccc32)c1=O ?
Nrf2 inh: inactive; A549 tox: inactive; Nrf2 activator: inactive; TGFb SMAD3 inh: inactive; HepG2 tox: inactive

What do the screens show for `CC(C)c1nc2sc3c(NCc4ccccc4)ncnc3c2c2c1COC(C)(C)C2`?
Nrf2 inh: inactive; A549 tox: inactive; Nrf2 activator: inactive; TGFb SMAD3 inh: inactive; HepG2 tox: inactive

What do the screens show for `CCN(CC)CCOC(=O)c1ccc(NC(=O)c2nn(-c3ccc(C)cc3)c(=O)c3c2c2ccccc2n3C)cc1`?
Nrf2 inh: inactive; A549 tox: inactive; Nrf2 activator: inconclusive; TGFb SMAD3 inh: 4.47µM; HepG2 tox: 3.55µM

Results for CC1CCN(C(=O)CN2C(=O)C(=O)c3ccccc32)CC1 ?
Nrf2 inh: inactive; A549 tox: inactive; Nrf2 activator: inactive; TGFb SMAD3 inh: inactive; HepG2 tox: inactive

Assay outcomes as filed in PubChem.
